Records with an inconclusive call do not appear. Where a call stands in place of a potency, no number is given. Activity calls are given as the source filed them. Calls come from the whole dose curve; as a rule, active = well fitted cell-killing curve with a large enough effect; inconclusive = small, poorly fitted or top-dose-only effect, or effect the other way; inactive = no such curve, though single readings can be large or run the other way.
Experiment: MultiTox-Fluor Cytotoxicity Assay - LYMP1-002 - Dead Cells (AID 960); note: nearly all actives have a fitted effect of over 60% in size
Conditions: LYMP1-002 lymphoblastoid cells, dead-cell protease fluorescence; series mostly up to 46.1 µM
Source text: NIH Chemical Genomics Center [NCGC]
NIH Molecular Libraries Screening Centers Network [MLSCN]
National Institutes of Environmental Health Sciences [NIEHS]
National Toxicology Program [NTP]
We have developed a 1536-well cell-based assay for quantitative high throughput screening (qHTS) against a number of cell lines to determine in vitro cytotoxicity of small molecules. This particular assay uses a human lymphoblastoid cell line (LYMP1-002) purchased from Coriell Institute.
NCGC Assay Protocol Summary:
The MultiTox-Fluor Cytotoxicity Assay (Promega) is a homogeneous method to simultaneously measure the relative number of live and dead cells in culture by detecting changes in cell membrane integrity. There are two fluorogenic peptide substrates in the assay reagent. Viable cells are determined when the cell-permeant substrate (GF-AFC) enters the cell and is cleaved by protease from live cells resulting in liberated fluorophore. This live-cell protease activity restricted to viable cells is proportional to cell number. The dead cells are determined by using fluorogenic cell-impermeant peptide substrate (bis-AAF-R110) which cleaved by dead cell proteases leaking from damaged cell membrane.
Using the MultiTox-Fluor Cytotoxicity Assay, the relative number of dead cells was measured in the lymphoblastoid cell line with complete culture medium following compound treatment for 16 hours. The assay was performed in opaque black Kalypsys 1536-well plates. In the screen, tetraoctylammonium bromide was used as positive control. Library compounds were measured for their ability to cause acute toxicity in the cell line, as reflected by an increase in dead cell protease activity, in a concentration-dependent manner. Data were normalized to the controls for basal activity (DMSO only) and 100% stimulation (15 uM tetraoctylammonium bromide). AC50 values were determined from concentration-response data modeled with the standard Hill equation.
qHTS protocol for MultiTox-Fluor Cytotoxicity assay
[Step] [Parameter] [Value] [Description]
1. Reagent; 5 uL; 2500 lymphoblastoid cells/well
2. Time; 5 hr; 37 C incubation
4. Controls; 23 nL; Tetraoctylammonium bromide 6.4pM to 92 uM
5. Time; 16 hr; 37 C incubation
6. Reagent; 5 uL; MuliTox-Fluor Assay reagent
7. Time; 60 min; Room Temperature
8. Detection; dead-cell fluorescence (Ex/Em=485/520); EnVision plate reader
Keywords: cytotoxicity, lymphoblastoid cell line, fluorescence, NTPHTS, NTPHTS_NCGC, NIEHS, EPA, DSSTox, MLSMR, MLSCN, NIH Roadmap, qHTS, NCGC
Potency is the fitted concentration of half-maximal effect.

Compound	Potency
Oc1cc(Cl)c(Cl)cc1Cl	inactive
ClCC1CO1 (stereo unspecified)	inactive
O=[N+]([O-])c1ccccc1	inactive
[O]=[Cd]	inactive
CCCCCCCCOC(=O)c1ccccc1C(=O)OCCCCCCCC	inactive
CC(C)(C)c1cc(O)ccc1O	inactive
CCCCCl	inactive
ClC(Cl)(Cl)Cl	inactive
COC1=CC(=O)O[C@@H](/C=C/c2ccccc2)C1	inactive
O=CC=O	inactive
O=C1C2CC=CCC2C(=O)N1SC(Cl)(Cl)Cl (stereo unspecified)	5.01 µM (active)
C[C@H]1CCC[C@H](O)CCCCCc2cc(O)cc(O)c2C(=O)O1	inactive
O=[N+]([O-])c1ccc(F)c([N+](=O)[O-])c1	inactive
O=C(O)C(Cl)(Cl)Cl	inactive
C=CCN=C=S	inactive
CC(C)CCON=O	inactive
[O]=[Cr](=[O])([OH])[O][Cr](=[O])(=[O])[OH]	inactive
CCOC(=O)c1ccccc1C(=O)OCC	inactive
S=C=S	inactive
O=Cc1ccco1	inactive
O=C1CCO1	inactive
Clc1ccccc1Cl	inactive
C[C@H]1CC[C@@H]2[C@@H](C)[C@H]3[C@H](C[C@H]4[C@@H]5CC=C6CC(O[C@@H]7O[C@H](CO)[C@H](O)[C@H](O[C@@H]8O[C@H](CO)[C@@H](O)[C@H](O)[C@H]8O)[C@H]7O[C@H]7O[C@@H](C)[C@H](O)[C@@H](O)[C@H]7O)CC[C@]6(C)[C@H]5CC[C@]34C)N2C1 (stereo partly specified)	inactive
O=C/C=C/c1ccccc1	inactive
COc1ccc2c(c1OC)C(=O)OC2C1c2cc3c(cc2CCN1C)OCO3 (stereo unspecified)	inactive
NNC(N)=O	inactive

Source: PubChem BioAssay (NCATS)
